Cruzain inh Det: blocks cruzain activity in presence of Triton detergent | actives 0.43% (n = 200,000) | P25779 | purified cruzain, Z-FR-AMC fluorescence, 0.01% Triton | Potency, µM, without a hit: max response, negative = inhibition, actives largely listed as inhibitors;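 note: plate controls were neutral wells for no effect and buffer without enzyme for full effect; nearly all actives have a fitted effect of over 40% in size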
Target sequence (P25779 123-467 limits assumed): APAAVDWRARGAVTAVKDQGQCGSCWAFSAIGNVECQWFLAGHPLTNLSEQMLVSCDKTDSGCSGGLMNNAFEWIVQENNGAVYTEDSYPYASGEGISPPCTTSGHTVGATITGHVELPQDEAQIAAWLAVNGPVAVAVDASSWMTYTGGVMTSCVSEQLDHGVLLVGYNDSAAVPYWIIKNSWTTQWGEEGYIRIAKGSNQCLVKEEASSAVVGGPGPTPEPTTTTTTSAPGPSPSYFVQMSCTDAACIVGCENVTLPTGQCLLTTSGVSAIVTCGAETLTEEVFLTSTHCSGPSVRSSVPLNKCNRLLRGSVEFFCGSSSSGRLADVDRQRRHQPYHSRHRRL
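15 min RT preincubation of 1.5 nM cruzain with compound, then 2 uM Z-FR-AMC added; kinetic AMC fluorescence, 60 s delta. Triton X-100 0.01%, pH 5.5.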
Cruzain noTriton: cruzain (T. cruzi) inhibition without detergent | purified cruzain, Z-FR-AMC fluorescence, no detergent | Potency, µM, without a hit: max response, negative = inhibition, most hits filed as inhibitors | actives 2.3% (n = 200,000);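 note: plate controls were enzyme without inhibitor for no effect and buffer without enzyme for full effect; nearly all actives have a fitted effect of over 40% in size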
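Detergent-free condition (0.00005% Triton X-100) in acetate buffer pH 5.5 with DTT. 1.5 nM enzyme and compound were pre-mixed 15 min, then 2 uM Z-FR-AMC substrate added; reaction progress from fluorescence change between first and third reads (60 s).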
* hit, by the source's call; ? = inconclusive. Sampled rows, rich in hits. Any-hit rate of the full collection: about 2.5%. Calls come from the whole dose curve; as a rule, active = well fitted curve in the direction sought with a large enough effect; inconclusive = small, poorly fitted or top-dose-only effect, or another doubt; inactive = no such curve, though single readings can be large; an effect the other way counts as inactive or inconclusive. Potency is the fitted concentration of half-maximal effect.

SMILES	Cruzain inh Det	Cruzain noTriton
COc1cccc(/C=N/NC(=O)c2nc(-c3ccccc3)cc(-c3ccccc3)n2)c1O	-1%	13µM*
N/C(=N\c1nc(CSc2ccc(Cl)cc2)cc(=O)[nH]1)Nc1cccc2ccccc12	-4%	10µM*
COc1ccc2[nH]cc(CCNc3nc(-c4ccc(N(C)C)cc4)nc4ccccc34)c2c1	-16%	25µM*
CN1CCN(c2ncc3nc(-c4ccc(Cl)cc4)c(=O)n(C)c3n2)CC1	-8%	?
C/C=C(/C)C#N	7%	10%
CCOC(=O)Cc1ccc(NC(=O)N(Cc2ccc(CC)cc2)Cc2cn[nH]c2-c2ccc(OC)cc2)cc1	-5%	2%
Cc1ccc(C(=O)NC(=S)NNS(=O)(=O)c2ccc(C)cc2)cc1	?	-24%
O=C(/C=C/c1ccco1)NC(=S)Nc1cccc(-c2nc3ccccc3o2)c1	-8%	10µM*
O=C(NC(=S)Nc1cccc([N+](=O)[O-])c1)c1ccco1	-1%	-1%
Cc1ccc2nc(/C(C#N)=C\c3ccc(Oc4ccc(C(F)(F)F)cc4[N+](=O)[O-])cc3)[nH]c2c1	-2%	7.9µM*
COc1ccc(OCC(=O)N(Cc2cccc(OC)c2)C2CCS(=O)(=O)C2)cc1 (centres undefined)	-3%	0%
CC(=O)c1ccc(NC(=O)CN2C(=O)CN(C)C(=O)c3ccccc32)cc1	1%	16%
CCC(C)NC(=O)c1c(C)oc2nc(C)nc(N3CCOCC3)c12 (centres undefined)	-1%	-6%
O=C(CSc1nc2cc(Cl)ccc2c(=O)n1Cc1ccco1)Nc1ccc(S(=O)(=O)N2CCOCC2)cc1	-5%	?
COc1cc2c(cc1NC(=O)C(C)Sc1cccc[n+]1[O-])oc1ccccc12 (centres undefined)	-24%	?
CCCC1=C(C(=O)OCC)C(c2ccc(N(C)C)cc2)n2ncnc2N1 (centres undefined)	0%	-8%
CN(C)S(=O)(=O)c1cccc(NC(=O)COC(=O)c2ccc(Br)o2)c1	-2%	1%
CCn1c(CCNC(=O)c2ccc(F)cc2)nc2ccccc21	22µM*	2.5µM*
Cc1ccccc1-n1nc(C(=O)c2cccs2)cc(-c2nc3ccccc3[nH]2)c1=N	-6%	25µM*
CC(C)(C)c1ccc(S(=O)(=O)c2cn(CC(=O)Nc3ccccc3)c3ccccc3c2=O)cc1	-4%	-4%
Cc1c(-c2nsc(NC(=O)c3ccccc3)n2)nnn1-c1ccc(C(F)(F)F)c(Cl)c1	-1%	20µM*
CS(=O)(=O)N(CC(=O)O)Cc1ccccc1	2%	2%
O=C(CC(NC(=O)c1ccccc1)c1ccccc1)Nc1cccc2ccccc12 (centres undefined)	-3%	25µM*
O=C(NCCCc1nc2ccccc2n1Cc1cccc(Cl)c1)C1CCCCC1	-10%	2%
COc1ccc(-c2nc3nc(C)cc(C)n3n2)cc1	-15%	8%
SMILES	Cruzain inh Det	Cruzain noTriton
Cc1nc(-c2ccc(Cl)cc2)sc1CCNC(=O)C(=O)Nc1ccccc1C#N	-3%	-4%
Cc1cc(C(=O)COc2ccc(-c3nnco3)cc2)c(C)n1Cc1ccccc1	3%	16µM*
CCCC[N+](=O)[O-]	12%	1%
Nc1nonc1-c1nc2ccccc2n1CC(=O)Nc1cccc(Cl)c1Cl	-1%	2%
Cn1c(=O)c2c(ncn2CC(=O)Nc2cccc(Cl)c2Cl)n(C)c1=O	28µM*	?
COc1ccc(C2C=C(c3ccc(F)cc3)Nc3nc(-c4ccc(Cl)cc4)nn32)cc1 (centres undefined)	2%	-22%
Nc1nnc(SCCCC(=O)c2ccccc2)s1	0%	2%
CCOC(=O)c1ccc(NC(=O)c2cc(=O)c3ccc(C)c(C)c3o2)cc1	-2%	-17%
C=CCCC(=O)Nc1nc(C)c(-c2csc(Nc3cc(OC)ccc3OC)n2)s1	-1%	?
Cc1sc(NC(=O)c2cc(-c3ccccc3)nc3ccccc23)c(C(N)=O)c1C	-4%	-10%
O=C(Nc1cccc(Cl)c1N1CCCCC1)c1ccc(N2CCOCC2)c([N+](=O)[O-])c1	-7%	-2%
CCN(CC)S(=O)(=O)c1ccc(C(=O)NCCSc2c(-c3ccc(C)cc3)[nH]c3ccccc23)cc1	-1%	25µM*
Cc1cc(C)c(S(=O)(=O)N2CCN(c3ccc([N+](=O)[O-])c(-n4nc(C)cc4C)c3)CC2)c(C)c1	-1%	20µM*
COCCNc1ncnc2ccc(-c3cccc(OC)c3)cc12	0%	0%
Cc1cccn2c(=O)c3cc(C(=O)NCC4CCCO4)c(=N)n(Cc4cccnc4)c3nc12 (centres undefined)	22µM*	?
O=C(NC1CCCC1)c1cc2c(ccc3ccccc32)o1	-15%	-4%
O=c1[nH]c(/C(Cl)=C/c2cccc(C(F)(F)F)c2)nc2cc(Cl)ccc12	-3%	3.2µM*
COc1ccc(Nc2oc(COc3ccc(OC)cc3)nc2C#N)cc1	-12%	0%
Cc1noc(C)c1C(=O)N1CCC[C@@]2(CCN(Cc3nccs3)C2)C1	0%	4%
COc1ccccc1-c1nnc(C2CCN(C(=O)c3cccc(Cl)c3)CC2)o1	-3%	-5%
N#C/C(=C\C=C\c1ccccc1[N+](=O)[O-])c1nc(-c2ccc3c(c2)OCO3)cs1	2%	20µM*
CC(C)COc1ccc(C(=O)Nc2cc3nn(-c4ccccc4)nc3cc2Cl)cc1	0%	-5%
CN(C)CCN1C(=O)CC[C@]2(C)C1=CC[C@@H]1[C@@H]2CC[C@]2(C)[C@H]1CC[C@]2(C)O	1%	-10%
O=C(CSc1nc2ccc(NC(=O)CSc3nnnn3Cc3ccccc3)cc2s1)Nc1ccccc1	-1%	10µM*
COC(=O)N1C2(C=CC1(C)C(=O)NCc1ccc(N(C)C)cc1)CCCCC2 (centres undefined)	4%	0%
SMILES	Cruzain inh Det	Cruzain noTriton
O=C(NCCc1cn2ccccc2n1)C1CCCCC1	-4%	16µM*
CCOC(=O)Cn1nc(-c2ccccc2)nc1-c1ccccc1	-3%	4%
CCOc1cc(C(=O)N(Cc2nc(-c3ccc(C)cc3)no2)C(C)C)cc(OCC)c1OCC	-8%	?
O=C(NCCSc1c(-c2ccccc2)[nH]c2ccccc12)c1ccc(S(=O)(=O)N2CCOCC2)cc1	-3%	?
COc1ccc(Nc2nn3c(=O)c4cc5c(cc4nc3s2)OCO5)c(OC)c1	3%	7%
CCc1ccccc1NC(=O)Cn1c(SCc2ccc(F)cc2)nc2ccncc21	-24%	-8%
c1ccc2c[n+](CCCC[n+]3ccc4ccccc4c3)ccc2c1	3%	-1%
CCNc1nc(NC(C)(C)C)nc(N2CCCC2)n1	0%	-14%
COc1ccc(NC(=O)c2oc3c(c2C)-c2nn(Cc4c(F)cccc4Cl)cc2CC3)c(OC)c1	0%	-1%
O=C(NCc1ccc(-c2nc3ccccc3s2)cc1)c1cc2ccccc2o1	-3%	13µM*
Cc1ccccc1OCCn1cc(/C=C(\C#N)C(=O)NCc2ccco2)c2ccccc21	1%	-15%
COc1ccc(OCc2nc3c4c(-c5ccc(OC)cc5)c(-c5ccc(OC)cc5)oc4ncn3n2)cc1	-1%	-7%
CCOc1ccc(S(=O)(=O)Nc2ccc3c(c2)CCCN3S(=O)(=O)c2ccc(C)cc2)cc1	-2%	?
N#CC1=C(N)Oc2c(ccc3ccccc23)C1c1cccs1 (centres undefined)	-10%	?
Cc1ccccc1OCc1nnc(SCC(=O)Nc2ccc3nc(SCC(=O)Nc4ccccc4)sc3c2)n1C	0%	25µM*

Screening results as filed in PubChem.
